Activity calls are given as the source filed them. How the source made its calls: active means hit-call score of the fitted dose curve at least 0.9, where 1 is the maximum; inactive means score below 0.9.
Assays:
Conditions in all cases: mRNA level, 48 h; actives raise or lower the signal
[1] = read-out: Glutamate-cysteine ligase catalytic (GCLC), GCLC (gene 2729); assay: LTEA_HepaRG_GCLC: Life Technologies and Expression Analysis (LTEA) Assay for Glutamate-cysteine ligase catalytic (GCLC) using HepaRG (AID 2283498)
Outline: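 HepaRG, 48 h exposure, 8-pt half-log series from 100 uM, 0.5% DMSO vehicle; TaqMan qRT-PCR for GCLC mRNA, housekeeping-normalized; bidirectional curve fit vs DMSO baseline.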

[2] = read-out: growth arrest and DNA damage 45 (GADD45G), GADD45G (gene 10912); assay: LTEA_HepaRG_GADD45G: Life Technologies and Expression Analysis (LTEA) Assay for growth arrest and DNA damage 45 (GADD45G) using HepaRG (AID 2283499)
Outline: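 Concentration-response in HepaRG: 48 h dosing, 0.5% DMSO, highest level 100 uM. GADD45G expression by qRT-PCR, normalised to endogenous controls; bidirectional fit to DMSO.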

[3] = read-out: Glutamate-cysteine ligase regulatory (GCLM), GCLM (gene 2730); assay: LTEA_HepaRG_GCLM: Life Technologies and Expression Analysis (LTEA) Assay for Glutamate-cysteine ligase regulatory (GCLM) using HepaRG (AID 2283500)
Outline: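 Endpoint is GCLM transcript level by qRT-PCR, normalized to three housekeeping genes, after 48 h chemical exposure of human HepaRG cells (0.5% DMSO vehicle, top 100 uM, half-log dilutions). Fitting was bidirectional relative to DMSO.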

[4] = read-out: Glutathione S-transferase M3 (GSTM3), GSTM3 (gene 2947); assay: LTEA_HepaRG_GSTM3: Life Technologies and Expression Analysis (LTEA) Assay for Glutathione S-transferase M3 (GSTM3) using HepaRG (AID 2283501)
Outline: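 Expression of GSTM3 is determined by qRT-PCR in human liver HepaRG cells treated 48 h with an 8-point half-log range from 100 uM in 0.5% DMSO.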

[5] = read-out: Heat shock 70 kDa protein 1 (HSPA1A), gene 3303; assay: LTEA_HepaRG_HSPA1A: Life Technologies and Expression Analysis (LTEA) Assay for Heat shock 70 kDa protein 1 (HSPA1A) using HepaRG (AID 2283502)
Outline: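 Cells were plated and cultured for 48 h, then switched to serum-free induction medium. Chemicals were added at eight half-log concentrations up to 100 uM for 48 h. RNA was then isolated and HSPA1A measured by qRT-PCR with bidirectional curve fitting against DMSO.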

[6] = read-out: 3-Hydroxy-3-Methylglutaryl-CoA Synthase 2 (HMGCS2), HMGCS2 (gene 3158); assay: LTEA_HepaRG_HMGCS2: Life Technologies and Expression Analysis (LTEA) Assay for 3-Hydroxy-3-Methylglutaryl-CoA Synthase 2 (HMGCS2) using HepaRG (AID 2283504)
Outline: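 This steatosis marker was read as HMGCS2 mRNA change in HepaRG cells treated 48 h with up to 100 uM chemical. Normalisation used housekeeping genes; activity in either direction was fitted relative to 0.5% DMSO vehicle.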

HGF (gene 3082) = assay: LTEA_HepaRG_HGF: Life Technologies and Expression Analysis (LTEA) Assay for Hepatocyte Growth Facto (HGF) using HepaRG (AID 2283505)
Outline: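 Using HepaRG monolayers kept in 0.5% DMSO, chemicals were tested in duplicate over eight half-log concentrations from 100 uM for 48 h. Endpoint: HGF mRNA change relative to DMSO, normalized to ACTB/GAPDH/POLR2A.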

[7] = read-out: Insulin Like Growth Factor 1 (IGF1), IGF1 (gene 3479); assay: LTEA_HepaRG_IGF1: Life Technologies and Expression Analysis (LTEA) Assay for Insulin Like Growth Factor 1 (IGF1) using HepaRG (AID 2283506)
Outline: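 Cells are thawed, plated and cultured 48 h, then exposed in duplicate to chemical (highest 100 uM, half-log steps, 0.5% DMSO) for another 48 h. Total RNA is analysed by Fluidigm qRT-PCR for IGF1 expression relative to vehicle.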

[8] = read-out: Intercellular Adhesion Molecule 1 (ICAM1), ICAM1 (gene 3383); assay: LTEA_HepaRG_ICAM1: Life Technologies and Expression Analysis (LTEA) Assay for Intercellular Adhesion Molecule 1 (ICAM1) using HepaRG (AID 2283507)
Outline: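 Using the human liver line HepaRG, compounds are tested in duplicate over 48 h at concentrations up to 100 uM. Expression is determined by TaqMan qRT-PCR, normalized to endogenous controls, and analysed relative to 0.5% DMSO vehicle.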

[9] = read-out: Insulin-like growth factor-binding protein 1 (IGFBP1), IGFBP1 (gene 3484); assay: LTEA_HepaRG_IGFBP1: Life Technologies and Expression Analysis (LTEA) Assay for Insulin-like growth factor-binding protein 1 (IGFBP1) using HepaRG (AID 2283508)
Outline: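 HepaRG, 48 h, 8 conc. (max 100 uM, half-log), duplicates, 0.5% DMSO. Readout: TaqMan qRT-PCR, ACTB/GAPDH/POLR2A normalisation. Fit: bidirectional vs DMSO.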

[10] = read-out: Interleukin 6 (IL6), IL6 (gene 3569); assay: LTEA_HepaRG_IL6: Life Technologies and Expression Analysis (LTEA) Assay for Interleukin 6 (IL6) using HepaRG (AID 2283509)
Outline: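 qRT-PCR read-out of IL6 transcript, normalized to three housekeeping genes, after 48 h chemical exposure of HepaRG cells; 8-point half-log series, top 100 uM, 0.5% DMSO vehicle. Bidirectional curve fitting against DMSO baseline.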

[11] = read-out: Potassium channel subfamily K member 1 (KCNK1), KCNK1 (gene 3775); assay: LTEA_HepaRG_KCNK1: Life Technologies and Expression Analysis (LTEA) Assay for Potassium channel subfamily K member 1 (KCNK1) using HepaRG (AID 2283511)
Outline: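 HepaRG, 48 h exposure, 8-pt half-log series top 100 uM, 0.5% DMSO vehicle, duplicates. Readout: KCNK1 transcript by qRT-PCR (Fluidigm array), housekeeping-normalized; bidirectional curve fit relative to DMSO baseline.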

[12] = read-out: Keratin 19 (KRT19), KRT19 (gene 3880); assay: LTEA_HepaRG_KRT19: Life Technologies and Expression Analysis (LTEA) Assay for Keratin 19 (KRT19) using HepaRG (AID 2283512)
Outline: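 Readout is qRT-PCR of KRT19 mRNA, normalized to ACTB, GAPDH and POLR2A, from HepaRG cells treated 48 h with eight-point half-log dilutions topping at 100 uM. Activity in either direction is scored relative to 0.5% DMSO vehicle.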

[13] = read-out: JUN Transcription Factor, JUN (gene 3725); assay: LTEA_HepaRG_JUN: Life Technologies and Expression Analysis (LTEA) Assay for JUN Transcription Factor using HepaRG (AID 2283513)
Outline: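 Read-out is JUN transcript level by TaqMan qRT-PCR, normalized to ACTB, GAPDH and POLR2A, after 48 h chemical treatment of HepaRG cells. Concentration-response spanned eight half-log points up to 100 uM in 0.5% DMSO.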

[14] = read-out: Lipase C (LIPC), LIPC (gene 3990); assay: LTEA_HepaRG_LIPC: Life Technologies and Expression Analysis (LTEA) Assay for Lipase C (LIPC) using HepaRG (AID 2283514)
Outline: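 HepaRG, 48 h exposure, 8-pt half-log series from 100 uM in 0.5% DMSO, duplicates. Readout: LIPC mRNA by Fluidigm qRT-PCR, housekeeping-normalized (ACTB/GAPDH/POLR2A). Gain or loss fitted bidirectionally against DMSO baseline.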

[15] = read-out: Lipoprotein lipase (LPL), LPL (gene 4023); assay: LTEA_HepaRG_LPL: Life Technologies and Expression Analysis (LTEA) Assay for Lipoprotein lipase (LPL) using HepaRG (AID 2283515)
Outline: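 HepaRG, 48 h exposure, 8-pt half-log dilutions from 100 uM, 0.5% DMSO vehicle, duplicates; qRT-PCR (Fluidigm array) of LPL mRNA vs housekeeping genes; bidirectional curve fit relative to DMSO baseline.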

[16] = read-out: matrix metalloproteinase-10 (MMP10), MMP10 (gene 4319); assay: LTEA_HepaRG_MMP10: Life Technologies and Expression Analysis (LTEA) Assay for matrix metalloproteinase-10 (MMP10) using HepaRG (AID 2283517)
Outline: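 Transcript levels come from Fluidigm qRT-PCR normalized to three housekeeping genes, with curves fitted bidirectionally against 0.5% DMSO. Human HepaRG cells were dosed for 48 hours at concentrations up to 100 uM.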

Measured: AC50

O=c1c(-c2ccc(O)cc2)coc2cc(O)ccc12
inactive: all assays above

CN(C)C=O
not listed: [12]
inactive: all other assays above

CCc1ccc(CCOc2ccc(CC3SC(=O)NC3=O)cc2)nc1 (stereo not given)
inactive: [4] | HGF (gene 3082) | [11] | [13]
active: [1] 14.2 µM | [2] 11 µM | [3] 68.3 µM | [5] 23.6 µM | [6] 85.2 µM | [7] 64.9 µM | [8] 50 µM | [9] 82 µM | [10] 88.8 µM | [14] 82 µM | [15] 9.92 µM | [16] 86.3 µM

CCCCCCCC(=O)O
active: [8] 0.405 µM
not listed: [12]
inactive: all other assays above
